Screening results (PubChem BioAssay)
aDG glyco act – alpha-DG glycosylation activation; 0.22% of 360,000 active; activation, % at 10 µM; Pro5-aDG cells, alpha-DG glycosylation AlphaScreen (IIH6); 0% Pro5, 100% B10-LARGE cell signal;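 active means activation of at least 8% versus controls, or a plate z-score of at least 8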;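 further: Pro5 are CHO cells carrying HIG-tagged alpha-DG that lacks glycosylation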
CRFBP-R2 block – CRF-BP/CRF-R2 complex antagonism | HEK293 CRF-R2/CRF-BP, CRF-induced calcium fluorescence | inhibition, % at 11.8 µM | 0.59% of 350,000 active;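 active means inhibition of the ligand-induced calcium signal above about 50% at the single tested concentration, limit read from the data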
CRFBP-R2 agonist – CRF-BP/CRF-R2 complex agonism | AID 588473 | 0.46% of 350,000 active | activation, % at 13.2 µM | HEK293 CRF-R2/CRF-BP, calcium dye fluorescence (FLIPR); percent of saturating CRF peptide response;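 active means activation of at least 50%, plus an integration ratio under a set limit after plate pattern correction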
FAS TE block – blocks the thioesterase domain of human fatty acid synthase. AID 602261. recombinant FAS-TE, OMFH fluorogenic substrate, fluorescence endpoint. inhibition, % at 15 µM. 0.67% of 360,000 active;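 active means compounds whose normalised, plate-corrected inhibition of enzyme fluorescence in the single-dose primary screen is 50% or more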
Cardio protect – protects H9c2 cardiomyocytes from peroxide injury; H2O2 injury protection, ATPLite, 2 h; protection from H2O2 cell death, % at 20 µM; 0.63% of 360,000 active; AID 588492;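 active means compounds giving at least 50% protection of heart cells from peroxide-induced death in the single-dose screen, raw or plate-pattern-corrected value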
PfG6PD inh – PfG6PD (Plasmodium falciparum) enzyme inhibition; inhibition, % at 20 µM; AID 504690; 0.78% of 350,000 active; PfGluPho enzyme, NADPH resazurin-diaphorase fluorescence;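 active means inhibition reaching at least a set limit at 20 µM in the primary screen, cut at about 59% in these data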
PfG6PD confirm – PfG6PD inhibition, single-dose confirmed | shares compounds with PfG6PD inh | recombinant PfGluPho, NADPH-diaphorase-resazurin fluorescence | inhibition, % at 20 µM | 34% of 2,400 active;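 active means inhibition of at least 50% at 20 µM in any single replicate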
Diaphorase 10uM – diaphorase inhibition or oxidation at 10 uM NADPH; inhibition, % at 20 µM; diaphorase-coupled resazurin reduction, fluorescence, NADPH 10 uM; 39% of 820 active; shares compounds with PfG6PD inh;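 active means average inhibition reaching 50% or more with the compound at 20 µM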;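 further: resorufin red fluorescence formed as diaphorase reduces resazurin using NADPH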
Diaph ctr 30uM – counter-screen for P. falciparum G6PD inhibitors: diaphorase inhibitors, oxidizers | inhibition, % at 20 µM | AID 504863 | shares compounds with PfG6PD inh | Diaphorase/resazurin coupled assay, resorufin fluorescence, 30 uM NADPH | 29% of 820 active;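 active means inhibition averaging 50% or more, tested at 20 µM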
Of the large screens only hits and unclear results are named; the others gave an inactive call (follow-up assays come after a bar, where shown). Sampled rows, rich in hits. Any-hit rate of the full collection: about 3.2%.

CC(Cc1ccc(O)c(O)c1)C(C)Cc1ccc(O)c(O)c1 (stereo unspecified)	PfG6PD inh 84.2 (no result: aDG glyco act, FAS TE block, Cardio protect) | PfG6PD confirm 61.1 | Diaphorase 10uM inactive | Diaph ctr 30uM inactive
CCCCNC(=S)N(C)/N=C/c1ccc(OCc2ccc(C(=O)OC)cc2)c(OC)c1	none
O=C(CCSCCC(=O)NN=Cc1ccccc1)NN=Cc1ccccc1	PfG6PD inh 72 | PfG6PD confirm 55 | Diaphorase 10uM inactive | Diaph ctr 30uM inactive
Clc1ccc2nc3c4ccccc4cnn3c2c1	none
CCCOc1ccc2oc(=O)c3c(c2c1)CCCN3C(=O)CN(C)Cc1ccccc1	PfG6PD inh 78 | PfG6PD confirm inactive
CN(C)S(=O)(=O)c1cccc(COc2ncnc3c(Cl)cc(Cl)cc23)c1	none
CCN(CC)c1ccc(/C=N/NC(=O)c2nnn(-c3nonc3N)c2-c2ccc(C)cc2)cc1	none
CCOc1ccccc1C(=O)N(Cc1ccc(C)o1)C1CCS(=O)(=O)C1 (stereo unspecified)	none
COC(=O)CCCC1=CC2=CC(=O)C(C)(OC(=O)c3cccs3)C(=O)C2=CN1CCCOC(C)C (stereo unspecified)	PfG6PD inh 62 | PfG6PD confirm inactive
CCc1nnc(/N=C/c2c(O)n(-c3ccc(Cl)cn3)c(=O)c3ccccc23)s1	none
COc1cc(NC2CCCCC2O)c2nc(-c3ccc(Cl)cc3)ccc2c1 (stereo unspecified)	PfG6PD inh 61 | PfG6PD confirm inactive
Cc1ccc(SCCC(=O)N/N=C/c2ccccc2O)cc1	Cardio protect 65, PfG6PD inh 77 | PfG6PD confirm inactive
C[C@H]1COC2=C1C(=O)C(=O)c1c2ccc2c1CCCC2(C)C	none
CCCCN1C(=O)/C(=C2\SC(N3CCCCC3)=NC2=O)c2ccccc21	PfG6PD inh 65 | PfG6PD confirm inactive
CCOC(=O)c1cnc(-c2ccccc2O)nc1Cl	PfG6PD inh 60 | PfG6PD confirm inactive
Clc1cccc(-c2nn3c(Cn4cnc5ccccc54)nnc3s2)c1	PfG6PD inh 62 | PfG6PD confirm inactive
O=C(CSc1nc2ccccc2o1)N/N=C/c1ccccc1	PfG6PD inh 69 | PfG6PD confirm 68 | Diaphorase 10uM 61 | Diaph ctr 30uM 52
Cc1ccc(NC(=S)NNC(=S)Nc2ccc(C)cc2)cc1	PfG6PD inh 78 | PfG6PD confirm inactive
O=C(O)c1cccc(NC2=C(Cl)C(=O)c3ccccc3C2=O)c1	none
CC(=O)c1cccc(NC(=O)c2nc(-c3ccccc3)oc2C)c1	none
O=C(Nc1ccc2c(c1)CCC2)c1cc2ccccc2o1	PfG6PD inh 88 | PfG6PD confirm inactive
O=C(Cn1cc(Cl)c([N+](=O)[O-])n1)NCCC1=CCCCC1	none
CC(=O)c1cccc(CN2CCCC(CCC(=O)NCc3ccccc3F)C2)c1 (stereo unspecified)	none
Nc1nc(-c2cc(O)ccc2[N+](=O)[O-])cc(-c2ccccc2)c1[N+](=O)[O-]	PfG6PD inh 75.5 | PfG6PD confirm inactive
S=C(Nc1ccccc1Oc1ccccc1)Nc1cccc(Cl)c1Cl	none
CC(C)OC(=O)CN1C(=O)S/C(=C/c2ccc(N3CCCCC3)o2)C1=O	none
CCOC(=O)CSc1nc2nc(Cl)c(Cl)nc2[nH]1	PfG6PD inh 81 | PfG6PD confirm inactive
c1csc(-c2nn3c(Cn4cnc5ccccc54)nnc3s2)c1	PfG6PD inh 75 | PfG6PD confirm inactive
Cc1ccc([N+](=O)[O-])cc1S(=O)(=O)n1ccnc1C	none
COC(=O)C1C=CC(OC2OC(COC(C)=O)C(OC(C)=O)C(OC(C)=O)C2OC(C)=O)n2c(=O)n(-c3ccccc3)c(=O)n21 (stereo unspecified)	none
O=S(=O)(Nc1c(O)ccc2ccccc12)c1ccc(F)cc1	PfG6PD inh 76 | PfG6PD confirm inactive
Clc1cccc(Cl)c1CNc1ccc(N2CCCC2)cc1	PfG6PD inh 96 (no result: aDG glyco act, FAS TE block, Cardio protect) | PfG6PD confirm 55 | Diaphorase 10uM inactive | Diaph ctr 30uM inactive
COC(=O)/C=C/c1ccc2c(c1)OCO2	none
O=C(CCN1CCN(c2ccccc2)CC1)N/N=C/c1ccc([N+](=O)[O-])o1	none
Nc1ccc(N2CCCC2)c(S(=O)(=O)Nc2cccc(C(F)(F)F)c2)c1	PfG6PD inh 79.6 | PfG6PD confirm inactive
